RE007 growth inh: qHTS Assay for Inhibitors of the HIV-1 protein Vpr. S. pombe RE007 Vpr strain, BacTiter-Glo ATP luminescence, 24 h. Potency, µM (doses to about 92.2 µM), most hits filed as inhibitors. 0.21% of 360,000 active; active = well fitted falling curve with a large enough effect; inconclusive = small, poorly fitted or top-dose-only effect; inactive = no such curve, though single readings can be large or run the other way; note: nearly all actives have a fitted effect of over 50% in size
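Fission yeast RE007 carrying one integrated HIV-1 vpr copy, seeded at OD 0.01 in PMG+AL medium with 23 nL pinned compound. Grown 24 h at 30 degrees; viability read by BacTiter-Glo luminescence after 5 min.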
Tb PYK inh: qHTS of Trypanosoma Brucei Inhibitors; Potency, µM (titrated, usually from 76.8 µM), most hits filed as inhibitors; 0.12% of 410,000 active; AID 624173, 2012; pyruvate kinase (Trypanosoma brucei), Q57TT1; TbPYK enzyme, Kinase-Glo Plus ATP luminescence, 45 min; note: nearly all actives have a fitted effect of over 50% in size
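Luminescent Kinase-Glo Plus end-point after 45 min room-temperature reaction of T. brucei pyruvate kinase started with 130 uM ADP (final). Buffer TEA 50 mM pH 7.2 with KCl, MgCl2, BSA, Tween-20; titration-based qHTS with fitted concentration-effect curves.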
NS1 inh: qHTS Assay for Inhibitors of Influenza NS1 Protein Function; Potency, µM (doses to about 46.1 µM); AID 2326, 2010; 0.4% of 270,000 active; calls by dose curve; note: actives are rising curves; nearly all actives have a fitted effect of over 50% in size
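Growth recovery, yeast-based: influenza A NS1 expressed in S. cerevisiae causes slow growth, and suppressors are detected by OD600. The parent strain without NS1 is used as positive control.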
LmPK inhibitor: qHTS Assay for Inhibitors of Leishmania Mexicana Pyruvate Kinase (LmPK); 0.37% of 290,000 active; purified LmPK, Kinase-Glo ATP luminescence, 1 h; Potency, µM (doses to about 57.5 µM), most hits filed as inhibitors; AID 1721, 2009
Target sequence (Q27686 whole entry, looked up): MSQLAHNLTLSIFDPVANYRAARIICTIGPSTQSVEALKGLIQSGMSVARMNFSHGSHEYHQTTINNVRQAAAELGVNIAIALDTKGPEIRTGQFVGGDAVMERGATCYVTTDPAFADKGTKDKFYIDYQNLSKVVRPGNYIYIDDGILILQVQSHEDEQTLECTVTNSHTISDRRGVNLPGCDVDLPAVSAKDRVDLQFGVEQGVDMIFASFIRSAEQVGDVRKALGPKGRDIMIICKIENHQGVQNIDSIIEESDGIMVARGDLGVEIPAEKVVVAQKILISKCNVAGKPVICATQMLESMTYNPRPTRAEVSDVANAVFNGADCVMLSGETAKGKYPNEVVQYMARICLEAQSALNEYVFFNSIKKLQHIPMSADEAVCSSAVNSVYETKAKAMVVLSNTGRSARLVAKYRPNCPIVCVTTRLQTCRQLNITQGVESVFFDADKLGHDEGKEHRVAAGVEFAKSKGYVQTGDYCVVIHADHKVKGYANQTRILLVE
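Pyruvate kinase activity monitored as ATP production (luciferase luminescence). Conditions: 0.1 nM enzyme, 0.5 mM PEP, 0.1 mM ADP, 1 h, RT; normalized against uninhibited and no-enzyme wells.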
AMA1 RON2 block: qHTS for Inhibitors of AMA1-RON; Towards Development of Antimalarial Drug Lead: Primary Screen. Plasmodium falciparum AMA1 (3D7) - RON2 peptide interaction. AlphaScreen AMA1-biotinylated RON2 peptide binding. Potency, µM (highest dose often 58.2 µM), usual class: inhibitors. 0.2% of 360,000 active; note: nearly all actives have a fitted effect of over 45% in size
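AMA1 (3D7) with his tag at 25 nM final met compounds first, then biotinylated RON2 peptide at 25 nM; detection used donor plus acceptor beads, 10 µg/mL apiece, read by AlphaScreen after 30 min at room temperature.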
NS1 inh valid: Assay for Inhibitors of Influenza NS1 Protein Function: Hit Validation; AID 492980, 2010; activity change, negative = inhibition, % at 32.9 µM; influenza NS1 function cell assay, 15-point titration; 1,400 tested, under 10 active; shares compounds with NS1 inh; calls by dose curve
PR8 titer: Assay for Inhibitors of Influenza NS1 Protein Function: Influenza virus replication assay in MDCK cells infected with virus A/PR/8/34 | shares compounds with NS1 inh | MDCK infected influenza A/PR/8/34, virus titer TCID50; stronger effect = lower value | virus titer (log TCID50), log10 TCID50 at 5 µM | 30% of 95 active | AID 504647, 2011; call rule not given here
Large screens that a line does not name were inactive (follow-up assays come after a bar, where shown). Compounds with a hit are over-represented: about 0.92% of the library has one in this group of screens. Unless noted, calls come from the whole dose curve; as a rule, active = well fitted curve in the direction sought with a large enough effect; inconclusive = small, poorly fitted or top-dose-only effect, or another doubt; inactive = no such curve, though single readings can be large; an effect the other way counts as inactive or inconclusive.

COc1ccc(-n2c(Cc3cccn3C)nnc2SCC(=O)Nc2ccc(Cl)cc2)cc1	NS1 inh 10µM | NS1 inh valid inactive | PR8 titer inactive
CC(=O)OCC(=O)[C@@]1(O)[C@H](C)C[C@H]2C3C[C@H](F)C4=CC(=O)C=CC4(C)C3[C@@H](O)CC21C (stereo partly specified)	none (no result: RE007 growth inh, NS1 inh, LmPK inhibitor, AMA1 RON2 block)
O=C(NCc1ccccc1)c1cccc(OCC(=O)N2CCN(C(=O)c3ccco3)CC2)c1	NS1 inh inconclusive | NS1 inh valid inactive
COc1ccc(NS(=O)(=O)c2cccc(N/C(=N\S(=O)(=O)c3ccccc3)c3ccc(F)cc3)c2)cc1	NS1 inh 11µM | NS1 inh valid inactive
Cc1ccc(-c2cc(C(=O)Oc3ccc(C#N)cc3)no2)cc1	none (no result: RE007 growth inh, NS1 inh, LmPK inhibitor, AMA1 RON2 block)
CN(N=O)c1ccc(O)c(O)c1	NS1 inh 5µM (no result: RE007 growth inh, Tb PYK inh, LmPK inhibitor, AMA1 RON2 block) | NS1 inh valid inactive
Cc1ccc(C(=O)NCc2ccco2)cc1S(=O)(=O)N1CCCCC1	none
O=C(Nc1ccccc1C(F)(F)F)N1CCOc2ccc(Cl)cc21	none (no result: RE007 growth inh, NS1 inh, LmPK inhibitor, AMA1 RON2 block)
COc1cccc(Cn2c(CNS(=O)(=O)c3ccc(C(C)(C)C)cc3)nc3cccnc32)c1	none (no result: RE007 growth inh, NS1 inh, LmPK inhibitor, AMA1 RON2 block)
Cn1c(=O)c2c(n(Cc3ccccc3)c1=O)NC(=O)C2CC(=O)NCc1cccc(Cl)c1 (stereo unspecified)	NS1 inh 14µM | NS1 inh valid inactive
COc1cc(/C=C/C(=O)O)cc(S(=O)(=O)Nc2ccccc2Oc2ccccc2)c1OC	NS1 inh inconclusive | NS1 inh valid inactive
Cc1cccc(NC(=S)/N=C(\N)Nc2nc(C)c3ccccc3n2)c1	NS1 inh 10µM | NS1 inh valid inactive
O=C(Nc1ccccc1C(F)(F)F)c1ccc(F)c(S(=O)(=O)N2CCc3ccccc3C2)c1	none (no result: RE007 growth inh, NS1 inh, LmPK inhibitor, AMA1 RON2 block)
O=C(Nc1ccccc1C(=O)O)c1cccc(S(=O)(=O)Nc2ccc(Br)cc2)c1	none
O=C(CSc1nc2ccccc2c(=O)n1-c1ccc(F)cc1)Nc1ccc(C(=O)O)cc1	NS1 inh 14µM | NS1 inh valid inconclusive
CCCCC1=CC2=C(c3ccco3)C(=O)C(C)(OC(=O)c3ccc(OC)cc3)C(=O)C2=CN1CCc1ccccn1 (stereo unspecified)	NS1 inh inconclusive | NS1 inh valid inactive
COc1ccc([C@H]2[C@H](C(=O)C(C)(C)C)N3N=Cc4ccccc4C3[C@]23N=C(c2ccccc2)OC3=O)cc1OC (stereo partly specified)	none
Cc1nc(-c2ccc(Cl)cc2)sc1C1(C)CC(c2c(Cl)cccc2Cl)=NO1 (stereo unspecified)	NS1 inh 10µM | NS1 inh valid inactive
O=C(O)c1[nH]n(-c2ccc(S(=O)(=O)O)cc2)c(=O)c1N=Nc1ccc(S(=O)(=O)O)cc1	none (no result: RE007 growth inh, NS1 inh, LmPK inhibitor, AMA1 RON2 block)
Cn1cccc1Cc1nnc(SCC(=O)Nc2cccc(F)c2)n1CCc1ccccc1	NS1 inh inconclusive
N#Cc1c(NC(=O)c2ccc(-c3ccccc3[N+](=O)[O-])o2)sc2c1CCCC2	NS1 inh inconclusive | NS1 inh valid inactive
Nc1ccc(C(=O)N/N=C/c2cn(Cc3ccc(F)cc3)c3ccccc23)cc1	none
CCOC(=O)c1cccc(NC(=O)NC(C)c2c(-n3cccc3)sc3c2CCN(C)C3)c1 (stereo unspecified)	none (no result: RE007 growth inh, NS1 inh, LmPK inhibitor, AMA1 RON2 block)
Cc1nn(-c2ccccc2)c(C)c1/C=N/NC(=O)c1cc(-c2ccc(Br)s2)[nH]n1	none
CC1=C(c2ccc(C)cc2)S(=O)(=O)N(Cc2ccc(C(=O)Nc3ccc(C)c(F)c3)cc2)C1=O	none (no result: RE007 growth inh, NS1 inh, LmPK inhibitor, AMA1 RON2 block)
O=C(NC1CC(=O)N(c2ccc(Cl)cc2)C1)c1ccc(S(=O)(=O)N2CCCC2)cc1 (stereo unspecified)	none (no result: RE007 growth inh, NS1 inh, LmPK inhibitor, AMA1 RON2 block)
Cc1ccc(C(=O)Nc2ccccc2C(=O)O)cc1S(=O)(=O)NC1CCCCC1	NS1 inh 14µM | NS1 inh valid inactive | PR8 titer inactive
O=C(CSc1nccn1Cc1ccc(F)cc1)NCc1ccc(F)cc1	none (no result: RE007 growth inh, NS1 inh, LmPK inhibitor, AMA1 RON2 block)
COc1ccc(C2NC(C(=O)O)Cc3c2[nH]c2ccccc32)cc1OC (stereo unspecified)	NS1 inh inconclusive | NS1 inh valid inactive
Cc1ccc(CCN2CC(C(=O)NCCC(C)C)CC2=O)cc1 (stereo unspecified)	none
CCOC(=O)C1=C(CSc2nc(-c3ccccc3)ccc2C#N)OC(N)=C(C#N)C1c1cccnc1 (stereo unspecified)	Tb PYK inh inconclusive, NS1 inh 10µM | NS1 inh valid inactive
C(=N\n1cnnc1SCc1ccccc1)/c1ccco1	NS1 inh 1.1µM | NS1 inh valid inactive
CCCc1cc(=O)oc2cc(OCC(=O)N3CCC(C(=O)O)(c4ccccc4)CC3)ccc12	NS1 inh 11µM | NS1 inh valid inconclusive
CC(C)C[C@H](NC(=O)c1nc[nH]c1C(=O)NCc1ccc(CNC(=O)OC(C)(C)C)cc1)C(=O)OC(C)(C)C	NS1 inh 8.9µM | NS1 inh valid inactive
COc1ccc(-c2csc(C3=C(O)CN(Cc4ccc(Cl)cc4)C3=N)n2)cc1OC	none
Cc1cccc(OCC(=O)NCCN2CCOCC2)c1	NS1 inh 1.8µM | NS1 inh valid inactive
O=C(Nc1ccccc1C(=O)O)c1cccc(NS(=O)(=O)c2ccc(Br)cc2)c1	NS1 inh 7.9µM | NS1 inh valid inactive
CCOC(=O)COc1c(OC)cc(Cl)cc1C1Nc2ccccc2C(=O)N1c1ccccc1 (stereo unspecified)	none
Cc1nn(-c2ccccc2)c(C)c1/C=N/NC(=O)c1cc(-c2ccc(Cl)s2)[nH]n1	NS1 inh 8.9µM | NS1 inh valid inactive
CC(C)C(C)NC(=O)Cn1cnc2c(oc3ccccc32)c1=O (stereo unspecified)	none
O=C(CSC1=Nc2ccccc2N=C(c2ccc(F)cc2)C1)NCc1ccc(Cl)cc1	none (no result: RE007 growth inh, NS1 inh, LmPK inhibitor, AMA1 RON2 block)
CCOC(=O)c1sc2ccccc2c1S(=O)(=O)N1CCN(c2cccc(C)c2)C(C)C1 (stereo unspecified)	none (no result: RE007 growth inh, NS1 inh, LmPK inhibitor, AMA1 RON2 block)
